# Measurements published in the supplement of paper PMC7724964.
# T1: VCL 1-259 Vinculin (domain begin residue: 1, domain end residue: 259), P18206
# T1 chain: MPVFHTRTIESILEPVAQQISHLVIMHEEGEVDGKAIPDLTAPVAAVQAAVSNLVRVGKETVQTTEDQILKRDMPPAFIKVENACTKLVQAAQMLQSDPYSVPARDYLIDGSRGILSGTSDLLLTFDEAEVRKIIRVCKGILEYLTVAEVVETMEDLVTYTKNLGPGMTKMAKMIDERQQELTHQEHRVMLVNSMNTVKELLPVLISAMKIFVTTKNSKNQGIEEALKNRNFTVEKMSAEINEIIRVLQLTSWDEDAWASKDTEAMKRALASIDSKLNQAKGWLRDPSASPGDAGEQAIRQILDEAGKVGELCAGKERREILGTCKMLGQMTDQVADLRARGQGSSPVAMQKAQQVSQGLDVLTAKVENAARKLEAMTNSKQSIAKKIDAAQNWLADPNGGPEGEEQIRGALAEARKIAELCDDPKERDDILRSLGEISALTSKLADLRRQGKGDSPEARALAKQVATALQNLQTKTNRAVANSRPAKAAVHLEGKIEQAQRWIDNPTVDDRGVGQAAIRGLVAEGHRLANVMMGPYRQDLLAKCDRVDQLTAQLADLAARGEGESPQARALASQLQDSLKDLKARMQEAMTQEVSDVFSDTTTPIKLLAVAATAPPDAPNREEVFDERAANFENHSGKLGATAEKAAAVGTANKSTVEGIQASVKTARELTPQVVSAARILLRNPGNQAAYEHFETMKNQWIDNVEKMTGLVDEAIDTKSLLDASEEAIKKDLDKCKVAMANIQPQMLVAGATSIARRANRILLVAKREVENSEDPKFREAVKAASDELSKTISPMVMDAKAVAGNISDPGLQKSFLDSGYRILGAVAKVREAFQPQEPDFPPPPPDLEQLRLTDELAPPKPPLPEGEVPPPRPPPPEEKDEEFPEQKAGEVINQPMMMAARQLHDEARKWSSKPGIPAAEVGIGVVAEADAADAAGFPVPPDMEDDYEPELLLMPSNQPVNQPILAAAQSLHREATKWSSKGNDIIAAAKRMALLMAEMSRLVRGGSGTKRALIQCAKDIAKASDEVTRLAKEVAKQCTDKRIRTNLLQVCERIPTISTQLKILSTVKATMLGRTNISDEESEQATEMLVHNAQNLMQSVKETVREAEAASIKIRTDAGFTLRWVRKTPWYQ
# T2: UEVLD 1-145 UEV (domain begin residue: 1, domain end residue: 145), Q8IX04
# T2 chain: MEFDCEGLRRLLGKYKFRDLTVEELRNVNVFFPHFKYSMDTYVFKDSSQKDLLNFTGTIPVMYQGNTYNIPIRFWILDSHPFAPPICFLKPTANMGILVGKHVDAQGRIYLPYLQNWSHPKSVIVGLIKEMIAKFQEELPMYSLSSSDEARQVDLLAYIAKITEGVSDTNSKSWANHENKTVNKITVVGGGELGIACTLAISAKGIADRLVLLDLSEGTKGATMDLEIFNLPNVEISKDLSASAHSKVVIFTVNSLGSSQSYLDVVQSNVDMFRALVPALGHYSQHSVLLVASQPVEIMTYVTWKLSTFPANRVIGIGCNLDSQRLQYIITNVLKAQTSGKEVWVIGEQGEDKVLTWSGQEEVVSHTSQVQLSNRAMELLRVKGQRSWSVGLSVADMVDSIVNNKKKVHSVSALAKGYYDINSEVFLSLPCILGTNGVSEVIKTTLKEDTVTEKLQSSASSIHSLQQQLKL
# T3: UQCRB 8-111 UCR_14kD (domain begin residue: 8, domain end residue: 111), P14927
# T3 chain: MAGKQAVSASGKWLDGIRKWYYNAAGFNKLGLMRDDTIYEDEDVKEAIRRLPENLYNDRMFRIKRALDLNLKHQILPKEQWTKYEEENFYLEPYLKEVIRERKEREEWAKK
# Experiments:
# Assay in all cases: phage ELISA signal ratio (GST-PRM binding over GST background); higher = stronger binding of peptide-phage to the PRM
# [1] = target: T1, VCL 1-259 Vinculin (domain begin …
# Procedure, shortened: (§1)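 Five rounds of selection were carried out against human peptide recognition domains fused to the C-terminus of glutathione S-transferase (GST) and expressed in 96-well plates. The M13 phage library presented randomized hexadecapeptides, cysteine-free and glycine-flanked, on the gene-8 major coat protein. For each value, the phage ELISA signal on the GST-domain fusion was divided by the signal on GST alone.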
# [2] = target: UBR5 2391-2453 PABP (domain begin residue: 2391, domain end residue: 2453), O95071
# Procedure, shortened: as §1
# [3] = target: T2, UEVLD 1-145 UEV (domain begin residue: …
# Procedure, shortened: as §1
# [4] = target: VASP 1-114 WH1 (domain begin residue: 1, domain end residue: 114), P50552
# Procedure, shortened: as §1
# [5] = target: T3, UQCRB 8-111 UCR_14kD (domain begin …
# Procedure, shortened: as §1
# [6] = target: WDR5 20-334 WD40 (domain begin residue: 20, domain end residue: 334), P61964
# Procedure, shortened: as §1
# Chain of UBR5 2391-2453 PABP (domain begin residue: 2391, domain end residue: 2453), O95071 (O95071 whole entry): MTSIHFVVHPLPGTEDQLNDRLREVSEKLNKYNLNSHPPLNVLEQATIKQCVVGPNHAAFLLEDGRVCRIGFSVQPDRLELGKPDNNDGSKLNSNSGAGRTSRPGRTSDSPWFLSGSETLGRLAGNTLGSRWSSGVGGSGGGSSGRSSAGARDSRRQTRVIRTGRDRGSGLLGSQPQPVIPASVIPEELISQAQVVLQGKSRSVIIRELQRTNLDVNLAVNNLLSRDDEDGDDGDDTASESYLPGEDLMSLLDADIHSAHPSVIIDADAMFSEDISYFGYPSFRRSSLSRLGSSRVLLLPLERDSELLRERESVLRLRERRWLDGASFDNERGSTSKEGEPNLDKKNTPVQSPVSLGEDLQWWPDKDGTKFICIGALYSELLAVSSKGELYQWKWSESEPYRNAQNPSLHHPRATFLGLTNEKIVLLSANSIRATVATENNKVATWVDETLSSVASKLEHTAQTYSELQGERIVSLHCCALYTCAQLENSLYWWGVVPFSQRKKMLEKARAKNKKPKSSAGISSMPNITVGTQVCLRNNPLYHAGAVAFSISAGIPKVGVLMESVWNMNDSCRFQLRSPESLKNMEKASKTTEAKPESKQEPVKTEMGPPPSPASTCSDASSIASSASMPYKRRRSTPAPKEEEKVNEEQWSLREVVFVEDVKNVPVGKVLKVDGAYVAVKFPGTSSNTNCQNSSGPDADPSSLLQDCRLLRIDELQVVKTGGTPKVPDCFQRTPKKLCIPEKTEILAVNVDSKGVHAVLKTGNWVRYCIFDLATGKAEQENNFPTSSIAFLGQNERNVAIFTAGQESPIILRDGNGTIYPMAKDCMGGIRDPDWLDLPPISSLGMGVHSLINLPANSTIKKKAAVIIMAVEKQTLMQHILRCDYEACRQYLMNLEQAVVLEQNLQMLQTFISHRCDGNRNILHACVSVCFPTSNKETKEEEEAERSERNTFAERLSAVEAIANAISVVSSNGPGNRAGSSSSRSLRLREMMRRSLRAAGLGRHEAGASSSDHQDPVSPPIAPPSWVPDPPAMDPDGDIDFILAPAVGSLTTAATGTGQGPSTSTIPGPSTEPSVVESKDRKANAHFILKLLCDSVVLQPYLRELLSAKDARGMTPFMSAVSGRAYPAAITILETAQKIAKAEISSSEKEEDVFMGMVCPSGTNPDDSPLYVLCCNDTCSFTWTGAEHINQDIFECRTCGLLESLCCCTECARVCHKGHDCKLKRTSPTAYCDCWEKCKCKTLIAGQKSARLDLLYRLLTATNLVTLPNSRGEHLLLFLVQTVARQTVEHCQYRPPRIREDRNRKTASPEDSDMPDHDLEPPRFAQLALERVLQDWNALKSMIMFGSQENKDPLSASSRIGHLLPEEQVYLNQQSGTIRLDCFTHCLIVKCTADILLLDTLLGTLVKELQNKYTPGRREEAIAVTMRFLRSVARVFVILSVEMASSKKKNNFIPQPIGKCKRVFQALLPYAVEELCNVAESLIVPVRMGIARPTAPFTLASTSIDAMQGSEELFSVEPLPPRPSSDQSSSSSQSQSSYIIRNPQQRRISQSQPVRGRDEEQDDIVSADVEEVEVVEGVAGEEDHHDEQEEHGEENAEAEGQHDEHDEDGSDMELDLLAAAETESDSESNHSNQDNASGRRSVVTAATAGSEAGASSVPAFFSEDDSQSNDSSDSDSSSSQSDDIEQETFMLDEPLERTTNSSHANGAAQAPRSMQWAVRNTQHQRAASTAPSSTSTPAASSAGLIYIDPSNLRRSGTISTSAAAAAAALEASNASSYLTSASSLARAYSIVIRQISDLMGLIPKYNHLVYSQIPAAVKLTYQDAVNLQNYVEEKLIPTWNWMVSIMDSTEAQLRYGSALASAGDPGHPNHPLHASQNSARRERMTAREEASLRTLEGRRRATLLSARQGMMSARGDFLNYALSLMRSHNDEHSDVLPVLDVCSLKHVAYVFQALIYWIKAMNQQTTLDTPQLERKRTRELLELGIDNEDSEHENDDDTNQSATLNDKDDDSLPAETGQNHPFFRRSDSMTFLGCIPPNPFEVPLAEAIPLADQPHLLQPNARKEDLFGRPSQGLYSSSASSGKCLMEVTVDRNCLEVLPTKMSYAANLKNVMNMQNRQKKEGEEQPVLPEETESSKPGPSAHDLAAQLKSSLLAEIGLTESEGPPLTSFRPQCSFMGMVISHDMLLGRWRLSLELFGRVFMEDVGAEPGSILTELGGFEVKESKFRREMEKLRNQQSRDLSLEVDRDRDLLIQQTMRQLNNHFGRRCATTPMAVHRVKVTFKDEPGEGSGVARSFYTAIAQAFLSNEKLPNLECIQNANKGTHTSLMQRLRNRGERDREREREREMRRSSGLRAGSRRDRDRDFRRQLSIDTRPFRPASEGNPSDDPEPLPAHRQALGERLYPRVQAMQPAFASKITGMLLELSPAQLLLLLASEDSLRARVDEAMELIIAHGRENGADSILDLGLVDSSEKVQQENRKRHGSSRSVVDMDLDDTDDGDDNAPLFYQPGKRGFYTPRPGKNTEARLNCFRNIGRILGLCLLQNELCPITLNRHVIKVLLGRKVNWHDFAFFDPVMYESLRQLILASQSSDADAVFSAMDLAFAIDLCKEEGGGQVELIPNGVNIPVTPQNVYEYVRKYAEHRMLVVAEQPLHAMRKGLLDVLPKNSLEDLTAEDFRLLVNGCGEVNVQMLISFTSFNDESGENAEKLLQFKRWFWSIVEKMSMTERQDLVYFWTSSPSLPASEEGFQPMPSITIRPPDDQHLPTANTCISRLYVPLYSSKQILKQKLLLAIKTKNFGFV
# Chain of VASP 1-114 WH1 (domain begin residue: 1, domain end residue: 114), P50552 (P50552 whole entry): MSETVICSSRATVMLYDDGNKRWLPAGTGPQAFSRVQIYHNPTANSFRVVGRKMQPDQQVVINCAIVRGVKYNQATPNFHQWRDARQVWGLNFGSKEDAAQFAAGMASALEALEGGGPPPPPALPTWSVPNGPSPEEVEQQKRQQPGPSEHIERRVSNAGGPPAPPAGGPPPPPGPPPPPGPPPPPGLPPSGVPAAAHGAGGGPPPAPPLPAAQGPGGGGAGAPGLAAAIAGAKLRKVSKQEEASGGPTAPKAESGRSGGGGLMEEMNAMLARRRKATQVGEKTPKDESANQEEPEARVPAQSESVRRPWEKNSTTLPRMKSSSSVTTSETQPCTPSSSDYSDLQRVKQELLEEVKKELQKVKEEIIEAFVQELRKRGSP
binder,measurement,setting,value
QMIEFWTEEEIMHWVH,phage ELISA signal ratio,[1],13.6
KLDVFAVPFLSSQHEY,phage ELISA signal ratio,[2],22.6
MPPWTEDAESWHMWLI,phage ELISA signal ratio,[1],14.8
MSQDWPWPDLSWFDEP,phage ELISA signal ratio,[3],7.15
AWSMLDIANIKPWNPM,phage ELISA signal ratio,[2],18.4
STQKDNNWPLPPVMEE,phage ELISA signal ratio,[4],21.6
PAWPPWPAEAVWEATK,phage ELISA signal ratio,[4],12.3
VLDINAQPFHQSGFNH,phage ELISA signal ratio,[2],25.7
APFTLWESSMEALGEL,phage ELISA signal ratio,[3],23.3
HEIWETDWQWIIDQAY,phage ELISA signal ratio,[1],20.4
VLPDWMAQHAWEWTGH,phage ELISA signal ratio,[5],23.9
RTEPYQWMKAAGFPTS,phage ELISA signal ratio,[6],9.24
LGQQYQMWEYMASLYN,phage ELISA signal ratio,[3],11.4
VDDQEWPNMEMLLGIV,phage ELISA signal ratio,[1],17.4
EFEWIDHFLGNMESGL,phage ELISA signal ratio,[3],8.99
WPDDLDWGTWLETLPL,phage ELISA signal ratio,[1],13.3
EQDQDLEYRMHMEKWW,phage ELISA signal ratio,[3],19.8
ERFTLFQSSMDSILMF,phage ELISA signal ratio,[3],26
VEFWWSDTSARTLPFK,phage ELISA signal ratio,[6],9.42
FMDMWHWQQLEDYMFL,phage ELISA signal ratio,[5],4.85
VPWSENQEWQWIFEAV,phage ELISA signal ratio,[3],29.3
FDTPLWEQAMWEALGE,phage ELISA signal ratio,[1],13.2
NNQVMNVNATPYYWPT,phage ELISA signal ratio,[2],19.4
WPPAPPTEQHRQMWAK,phage ELISA signal ratio,[4],7.1
DNWYWEAWDAAFLTNG,phage ELISA signal ratio,[1],20.4
LDWRMAPEWQWITHHL,phage ELISA signal ratio,[3],3.3
HPQEWSAEEIMVGILY,phage ELISA signal ratio,[1],14.1
WDPQADWQEQVQYWLV,phage ELISA signal ratio,[1],20.4
DPYWVWPDLPHNVSHP,phage ELISA signal ratio,[4],19.2
